In the library only some 1.5% were active in any assay of this set; here they are far more common.
dFosB act-1 – activators of mouse delta FosB homodimer | 340,000 compounds, 0.99% hits | AID 493131 | purified delta FosB, TAMRA-CDK5 oligo fluorescence polarization; percent of positive-control signal above neutral wells | P13346 | activation, % at 25 µM;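 active means mean activation above about 17%, with every replicate also reaching it, limit read from the data, passing the limit was not always enough; inconclusive means only one of the two conditions met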
CFTR F508del cor – CFTR F508del correction in bronchial cells | CFBE cells, YFP halide quenching; stimulated with forskolin plus potentiator P3; % fluorescence drop versus neutral controls | AID 720511 | activity (quench increase), % at 7.58 µM | 350,000 compounds, 0.36% hits;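 active means mean added fluorescence quench of at least 8% versus neutral control, with both replicates also reaching 8%; inconclusive means only one of the mean or replicate conditions met; inactive means mean below 8% and not both replicates reaching 8%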;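 further: cells transiently co-express mutant CFTR-F508del with the halide-sensitive YFP; corrector assay measuring rescue of mutant channel to the surface after 24 h compound exposure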
RAD54 branch – RAD54 (human) branch migration inhibition; RAD54 Holliday junction branch migration, FAM/BHQ fluorescence; inhibition, % at 10.4 µM; AID 602329; 360,000 compounds, 0.14% hits; Q92698;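 active means mean normalized replicate activity at least 40 and at least half of replicates scoring 40 or more; inconclusive means only one of the two criteria met; inactive means mean below 40 and under half of replicates reaching 40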;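 further: 0% = median of neutral control wells and 100% = median of positive control wells; inhibitors cause a drop in the FAM fluorescence signal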
Glyco luc inh – N-linked glycosylation inhibition; D54 ERlucT glycosylation luciferase reporter, 24 h; percent of 100 nM tunicamycin response; reporter increase, % at 12.5 µM; 360,000 compounds, 0.23% hits; AID 588692;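 active means mean luciferase reporter signal, scaled so untreated is 0 and the glycosylation-blocking control 100, at or above a set limit in every replicate; inconclusive means mean reaches the limit but not every replicate does; inactive means mean below the limit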;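 further: luciferase carries N-glycosylation sites so blocking glycosylation raises the light; 0% = median of neutral control wells and 100% = median of 100 nM tunicamycin wells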
RAD52 inh – blocks human RAD52 DNA annealing. 360,000 compounds, 0.46% hits. recombinant RAD52 DNA annealing, FRET fluorescence. inhibition, % at 18.7 µM;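 active means every replicate showing at least 50% inhibition; inconclusive means mean inhibition at least 50% but not in every replicate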
Target sequence (P43351 whole entry, looked up): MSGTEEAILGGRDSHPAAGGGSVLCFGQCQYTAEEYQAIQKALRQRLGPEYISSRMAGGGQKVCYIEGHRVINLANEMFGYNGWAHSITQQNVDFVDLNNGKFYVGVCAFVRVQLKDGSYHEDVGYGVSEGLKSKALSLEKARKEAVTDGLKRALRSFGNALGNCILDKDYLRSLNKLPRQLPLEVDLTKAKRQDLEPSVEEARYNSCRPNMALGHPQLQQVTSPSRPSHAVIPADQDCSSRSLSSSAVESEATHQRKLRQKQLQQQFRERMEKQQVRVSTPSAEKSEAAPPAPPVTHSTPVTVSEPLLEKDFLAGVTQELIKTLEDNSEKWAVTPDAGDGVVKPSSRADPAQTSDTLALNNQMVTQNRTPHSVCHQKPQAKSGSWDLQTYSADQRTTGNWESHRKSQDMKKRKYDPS
PvdQ acylase – blocks Pseudomonas aeruginosa PvdQ acylase activity; purified PvdQ acylase, fluorescence plate reader; inhibition, % at 10 µM; 340,000 compounds, 0.063% hits; AID 488965; in the data active means inhibition above about 30%, passing the limit was not always enough; inconclusive means no clear call, values can overlap the other calls;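 further: 0% = vehicle neutral wells and 100% = reference inhibitor wells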
dFosB act-2 – delta FosB (mouse) homodimer activation; purified delta FosB, TAMRA-CDK5 oligo fluorescence polarization; normalised: neutral wells 0, positive control 100; shares compounds with dFosB act-1; 2,400 tested, under 10 active; activation, % at 24.9 µM;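 active means highest replicate activation at or above 34% and every replicate reaching that threshold; inconclusive means meets only one of the two criteria; inactive means meets neither criterion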;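 further: higher polarization means more probe DNA bound by delta FosB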
* marks the source's active call; other numbers are inactive results.

Screening COc1nc(Nc2cccc([N+](=O)[O-])c2)nc(OC)n1 returned dFosB act-1 106.0*, CFTR F508del cor 0.7, Glyco luc inh 1.8, RAD52 inh -17.9, PvdQ acylase -12.7 and dFosB act-2 3.0.
O=C([C@H]1[C@H](CO)[C@H]2Cn3c(ccc(C4=CCCC4)c3=O)[C@@H]1N2C(=O)c1ccncc1)N1CCOCC1 was read as RAD54 branch 5.6 and RAD52 inh -8.2.
Screening COC(=O)c1ccc(NC(=O)CNC(=O)c2sc3ccccc3c2Cl)cc1 returned dFosB act-1 53.5*, CFTR F508del cor -2.2, RAD54 branch -7.4, Glyco luc inh 2.5, RAD52 inh -22.1, PvdQ acylase 3.7 and dFosB act-2 3.1.
For Cc1ccc(S(=O)(=O)NC[C@@H]2CC[C@@H]3[C@@H](CN3Cc3ccccc3C(=O)O)O2)cc1 the results were CFTR F508del cor 1.6 and RAD52 inh 3.3.
Cc1cc(N/N=C/c2ccccc2Cl)nc(NCc2ccccc2)n1 was read as dFosB act-1 50.8*, Glyco luc inh -3.0, PvdQ acylase -3.8 and dFosB act-2 4.3.
`Cc1ccc(Nc2nc(N)c([N+](=O)[O-])c(NCc3ccccc3)n2)cc1` gave dFosB act-1 46.6*, CFTR F508del cor -0.6, RAD54 branch 1.2, Glyco luc inh -1.8, RAD52 inh -7.8, PvdQ acylase -11.3 and dFosB act-2 -0.3.
For C[C@H]1CN([C@@H](C)CO)C(=O)c2cc(Br)cnc2O[C@H]1CN(C)C(=O)NC1CCCC1 the results were CFTR F508del cor 1.1 and RAD54 branch 5.2.
For CCc1ccc(Nc2n[n+](-c3ccccc3)c(-c3ccc(SC)cc3)s2)cc1 the results were dFosB act-1 31.3*, CFTR F508del cor 1.4, RAD54 branch -4.2, Glyco luc inh -1.2, RAD52 inh 47.5, PvdQ acylase -12.4 and dFosB act-2 -0.5.
`COc1ccc(-c2cc(C(=O)Nc3ccc(C(N)=O)cc3)c3ccccc3n2)cc1` gave dFosB act-1 37.2*, CFTR F508del cor 0.8, RAD54 branch -2.6, Glyco luc inh -10.6, RAD52 inh -11.5, PvdQ acylase -9.2 and dFosB act-2 7.8.
`CCOC(=O)c1cnc(SCc2nc(N)nc(Nc3ccccc3)n2)nc1N` gave dFosB act-1 34.5*, RAD54 branch 5.4, Glyco luc inh 0.1, PvdQ acylase -11.4 and dFosB act-2 -0.9.
For COCCNCC(O)CON=C1c2ccccc2-c2ccccc21 (stereo unspecified) the results were dFosB act-1 -12.7, CFTR F508del cor -0.2, Glyco luc inh 4.5, RAD52 inh -13.2 and PvdQ acylase 4.4.
CC(=O)Nc1ccc(/C(C)=N/NC(=O)c2ccc(COc3ccccc3Cl)o2)cc1 was read as dFosB act-1 30.7*, CFTR F508del cor 1.2, RAD54 branch -9.8, Glyco luc inh -0.4, RAD52 inh -17.1, PvdQ acylase -2.1 and dFosB act-2 -1.9.
`NS(=O)(=O)c1ccc(NC(=O)c2ccc3c(c2)CCN3S(=O)(=O)c2ccccc2)cc1` gave dFosB act-1 32.4*, CFTR F508del cor 8.0, RAD54 branch 1.8, Glyco luc inh -4.6, RAD52 inh -7.6, PvdQ acylase 7.7 and dFosB act-2 1.0.
For COc1cc2c(cc1OC)-c1cc(Nc3cccc(F)c3)nc(=O)n1CC2 the results were dFosB act-1 -21.3, CFTR F508del cor 0.2, RAD54 branch 15.7, Glyco luc inh 1.6, RAD52 inh -7.1 and PvdQ acylase -12.0.
For C[C@@H]1CN([C@H](C)CO)C(=O)c2cc(-c3cncnc3)cnc2O[C@H]1CN(C)C(=O)c1cccc(F)c1 the results were CFTR F508del cor -0.8, RAD54 branch -5.1 and RAD52 inh -8.8.
Screening CC(C)NC(=O)Nc1ccc2c(c1)C(=O)N([C@@H](C)CO)C[C@@H](C)[C@@H](CN(C)S(=O)(=O)c1ccccc1)OCCCC[C@@H](C)O2 returned CFTR F508del cor 0.9, RAD54 branch -3.7 and RAD52 inh -79.2.
For C[C@@H]1CN([C@H](C)CO)C(=O)c2cc(NC(=O)Nc3ccccc3)ccc2O[C@@H](C)CCCCO[C@H]1CN(C)Cc1ccccc1 the results were CFTR F508del cor 1.6, RAD54 branch -0.1 and RAD52 inh 27.7.
`NCCCCNCCCN` gave dFosB act-1 -0.9, CFTR F508del cor -6.2, RAD54 branch 3.9, Glyco luc inh 0.3, RAD52 inh 24.5 and PvdQ acylase -8.6.
Screening NC(N)=NS(=O)(=O)c1ccc(NC(=S)NC(=O)c2sc3ccccc3c2Cl)cc1 returned dFosB act-1 29.3*, RAD54 branch 0.2, Glyco luc inh 5.9, RAD52 inh -50.5, PvdQ acylase -4.6 and dFosB act-2 5.4.
For COc1ccc(S(=O)(=O)N2CCOCC2)cc1NC(=O)c1cccc2c(=O)c(C)c(-c3ccccc3)oc12 the results were dFosB act-1 45.5*, CFTR F508del cor -0.6, RAD54 branch -7.2, Glyco luc inh -3.0, RAD52 inh -18.6, PvdQ acylase -12.0 and dFosB act-2 5.0.
Screening CNC(=O)C[C@@H]1CC[C@H]2[C@H](COc3ccc(NC(=O)NC4CCCC4)cc3C(=O)N2C)O1 returned CFTR F508del cor 0.4, RAD54 branch -0.3 and RAD52 inh 0.1.
Screening O=C(NCc1ccc2c(c1)OCO2)c1ccc2c(=O)n(C3CCCC3)c(=O)[nH]c2c1 returned dFosB act-1 39.9*, RAD54 branch -0.7, Glyco luc inh -2.1, PvdQ acylase 8.3 and dFosB act-2 -4.2.
`Cc1cc(C)c(-c2cc(NC(=O)COC(=O)c3ccc(NC(=O)CC#N)cc3)n(-c3ccccc3)n2)cc1C` gave dFosB act-1 51.3*, CFTR F508del cor -1.6, RAD54 branch -5.6, Glyco luc inh 2.3, RAD52 inh -38.9, PvdQ acylase -21.6 and dFosB act-2 2.4.
Screening Cc1cc(C)c2nc(NC(=O)c3ccc([N+](=O)[O-])o3)sc2c1 returned dFosB act-1 -8.7, CFTR F508del cor -1.8, RAD54 branch -3.2, Glyco luc inh 16.2, RAD52 inh -11.9 and PvdQ acylase -0.3.
COc1ccc(CCNC(=O)c2cc(S(=O)(=O)N3CCc4ccccc43)ccc2F)cc1OC was read as CFTR F508del cor -1.9, RAD54 branch -10.7, Glyco luc inh -2.2 and RAD52 inh -7.4.
`CC(C)c1ccc(N(C(=O)c2snc(C(N)=O)c2N)C(C(=O)NC2CCCC2)c2ccncc2)cc1` (stereo unspecified) gave dFosB act-1 40.2*, CFTR F508del cor 2.0, RAD54 branch -27.7, Glyco luc inh 0.0, RAD52 inh -1.4, PvdQ acylase -7.7 and dFosB act-2 -1.3.
For CC(C)(C)C(=O)N1CCN(c2ccnc3cc(Cl)ccc23)CC1 the results were dFosB act-1 -6.3, CFTR F508del cor 0.7, RAD54 branch 6.2, Glyco luc inh -4.4, RAD52 inh -4.6 and PvdQ acylase 15.6.

Bioassay records deposited in PubChem by Broad Institute.
